Activity calls are given as the source filed them. Rule for the calls: active = hit-call score of the fitted dose curve at least 0.9, where 1 is the maximum; inactive = score below 0.9.
Assays:
[1] = biological target: CCAAT/enhancer-binding protein beta (Homo sapiens) (UniProt P17676); assay: ATG_C_EBP_CIS: Attagene CIS-FACTORIAL HepG2 Assay for human CCAAT/Enhancer Binding Protein (C/EBP) beta (AID 2282927); conditions: HepG2 Attagene cis-factorial transcription factor reporter; actives raise or lower the signal
Summary of the method: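 Transiently transfected HepG2 (MRTU library, endogenous TF-driven promoters); 24 h dosing; total RNA → oligo(dT) RT → PCR → 6-FAM primer extension → HpaI digest → CE; fit bidirectionally vs DMSO.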

[2] = ATG_CMV_CIS: Attagene CIS-FACTORIAL HepG2 Assay for human CMV (Internal Marker) (AID 2282928); conditions: HepG2 CMV promoter reporter, transcription factor profiling; actives raise or lower the signal;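 note: endpoint acts as a background internal control marker rather than a target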
Summary of the method: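 Endogenous transcription factor activity read in HepG2 via transfected cis-promoter reporter units. After 24 h dosing, reporter mRNA measured by RT-PCR/capillary electrophoresis; gain or loss of signal fit relative to DMSO.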

[3] = ATG_DR4_LXR_CIS: Attagene CIS-FACTORIAL HepG2 Assay for human Liver X Receptor (LXR), DR4 submotif (AID 2282929); conditions: HepG2 Attagene DR4 cis-reporter, mRNA transcription; actives raise or lower the signal
Summary of the method: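 Transiently transfected HepG2 liver cells; cis-regulated reporters; 24 h dosing. RT-PCR plus CE read-out of reporter mRNA. DMSO baseline, bidirectional curve fitting.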

[4] = ATG_AP_1_CIS: Attagene CIS-FACTORIAL HepG2 Assay for human Activator Protein 1 (AP-1) (AID 2282931); conditions: HepG2 Attagene cis-factorial AP-1 reporter mRNA; actives raise or lower the signal
Summary of the method: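 We transfected HepG2 cells transiently with a set of cis-regulated reporter transcription units, dosed them for 24 h, and quantified reporter mRNA via RT-PCR and capillary electrophoresis, scoring gain or loss of signal relative to DMSO.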

[5] = ATG_BRE_CIS: Attagene CIS-FACTORIAL HepG2 Assay for human Bone Morphogenetic Protein (BMP) Response Element (BRE) (AID 2282933); conditions: HepG2 BMP response element reporter, Attagene transcription factor profiling; actives raise or lower the signal
Summary of the method: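 Endogenous transcription factor activity read in transiently transfected HepG2 cells after 24 h chemical exposure. Bidirectional curve fitting against DMSO; readout is reporter transcript level by RT-PCR with capillary electrophoresis of labelled products.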

[6] = ATG_E_Box_CIS: Attagene CIS-FACTORIAL HepG2 Assay for human Enhancer Box (E-box) (AID 2282936); conditions: HepG2 E-box cis-reporter transcription, actives raise or lower the signal
Summary of the method: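 First, HepG2 cells receive multiple cis-regulated reporter constructs by transient transfection. Next, chemicals are applied for 24 h. Finally, reporter mRNA is quantified via RT-PCR and capillary electrophoresis, with DMSO as baseline.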

[7] = ATG_EGR_CIS: Attagene CIS-FACTORIAL HepG2 Assay for human Early Growth Response 1 (EGR1) (AID 2282938); conditions: HepG2 Attagene CIS-FACTORIAL EGR reporter mRNA; actives raise or lower the signal
Summary of the method: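 Multiplexed cis-reporter system in human hepatoma HepG2 cells, transiently transfected. Cells are dosed for 24 h; reporter transcripts are amplified, fluorescently tagged and sized by capillary electrophoresis, with DMSO as negative control.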

[8] = ATG_M_19_CIS: Attagene CIS-FACTORIAL HepG2 Assay for M19 Transcription Factor (Internal Marker) (AID 2282939); conditions: HepG2 Attagene CIS-FACTORIAL M19 internal marker reporter; actives raise or lower the signal
Summary of the method: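 Internal marker readout, fitted in both directions against DMSO, from HepG2 cells carrying transfected cis-element reporter constructs; RT-PCR and capillary electrophoresis of reporter mRNA after 24 h exposure.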

[9] = ATG_Ets_CIS: Attagene CIS-FACTORIAL HepG2 Assay for human Erythroblast Transformation Specific (ETS) (AID 2282941); conditions: HepG2 ETS cis-reporter transcription, actives raise or lower the signal
Summary of the method: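 Steps: transfect HepG2 with multiple reporter units; treat compound 24 h; isolate RNA, DNase-treat, reverse-transcribe; PCR-amplify, label with 6-FAM, digest with HpaI; separate by capillary electrophoresis. Activity fitted both directions versus DMSO.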

[10] = ATG_FoxO_CIS: Attagene CIS-FACTORIAL HepG2 Assay for human Forkhead box O (FoxO) (AID 2282943); conditions: HepG2 Attagene cis-reporter, FoxO element, mRNA; actives raise or lower the signal
Summary of the method: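 Read-out: fluorescence of 6-FAM-labelled reporter cDNA fragments resolved by capillary electrophoresis. Transiently transfected HepG2 cells were dosed for 24 h; activity fitted in both directions relative to DMSO controls.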

[11] = ATG_GATA_CIS: Attagene CIS-FACTORIAL HepG2 Assay for human GATA Binding Protein (AID 2282944); conditions: HepG2 GATA cis-element reporter, Attagene multiplex mRNA; actives raise or lower the signal
Summary of the method: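 Reporter transcripts from a GATA cis-regulated unit, among multiplexed reporters in transfected HepG2 cells, were measured by RT-PCR with capillary electrophoresis after 24 h dosing. Induction or loss scored relative to DMSO.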

[12] = ATG_ISRE_CIS: Attagene CIS-FACTORIAL HepG2 Assay for human Interferon Regulatory Factor 1 (IRF1) binding to an Interferon-Stimulated Response Element (ISRE) (AID 2282948); conditions: HepG2 ISRE cis-reporter (Attagene), mRNA transcription readout; actives raise or lower the signal
Summary of the method: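 Transfected HepG2 (multiple reporter transcription units, cis elements) dosed 24 h. RNA → oligo(dT) RT → PCR → 6-FAM primer extension → HpaI → CE. DMSO = negative control/baseline.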

[13] = ATG_M_06_CIS: Attagene CIS-FACTORIAL HepG2 Assay for M06 Transcription Factor (Internal Marker) (AID 2282950); conditions: HepG2 Attagene CIS-FACTORIAL M06 internal marker reporter; actives raise or lower the signal
Summary of the method: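 Serves as a background control readout. Transfected HepG2 exposed to compounds for 24 h, then reporter transcripts quantified by fluorescent RT-PCR and capillary electrophoresis. Both directions fitted against DMSO baseline.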

[14] = ATG_MRE_CIS: Attagene CIS-FACTORIAL HepG2 Assay for human Metal Responsive Element (MRE) (AID 2282954); conditions: HepG2 MRE cis-reporter transcription, Attagene multiplex; actives raise or lower the signal
Summary of the method: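 Fluorescent reporter fragments separated by capillary electrophoresis give mRNA induction for the MRE unit after 24 h treatment of transfected HepG2 cells. Endogenous transcription-factor activity is read; DMSO serves as negative control and baseline.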

[15] = biological target: Paired box protein Pax-6 (Homo sapiens) (UniProt P26367); assay: ATG_Pax6_CIS: Attagene CIS-FACTORIAL HepG2 Assay for human Paired Box 6 (PAX6) (AID 2282956); conditions: HepG2 CIS-FACTORIAL PAX6 reporter transcription, RNA readout; actives raise or lower the signal
Summary of the method: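 Transient MRTU transfection of HepG2 → compound exposure 24 h → TriZol RNA, oligo(dT) RT → PCR, 6-FAM primer extension, HpaI cut → capillary electrophoresis; activity fitted both directions against DMSO.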

[16] = ATG_Sox_CIS: Attagene CIS-FACTORIAL HepG2 Assay for human SRY-box transcription factor (SOX) (AID 2282960); conditions: HepG2 Attagene cis-factorial SOX reporter, mRNA; actives raise or lower the signal
Summary of the method: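 Fluorescence-labelled cDNA fragments from reporter transcripts, sized by CE, give the signal. Cells: HepG2, transiently transfected with cis-regulated reporter units. Exposure 24 h; DMSO negative control; bidirectional curve fitting.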

[17] = biological target: Transcription factor Sp1 (Homo sapiens) (UniProt P08047); assay: ATG_Sp1_CIS: Attagene CIS-FACTORIAL HepG2 Assay for human Specificity Protein 1 (Sp1) (AID 2282961); conditions: HepG2 Sp1 cis-reporter transcription, actives raise or lower the signal
Summary of the method: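 Chemicals are dosed onto HepG2 cells transfected with multiple cis-promoter reporter constructs, and after 24 h reporter RNA is reverse-transcribed, PCR-amplified and resolved by capillary electrophoresis for fluorescence quantitation; activity is scored up or down against DMSO.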

[18] = biological target: Signal transducer and activator of transcription 3 (Homo sapiens) (UniProt P40763); assay: ATG_STAT3_CIS: Attagene CIS-FACTORIAL HepG2 Assay for human Signal Transducer and Activator of Transcription 3 (STAT3) (AID 2282963); conditions: HepG2, Attagene cis-factorial STAT3 reporter transcription; actives raise or lower the signal
Summary of the method: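 Values derive from bidirectional fits relative to DMSO of reporter mRNA levels, measured by RT-PCR with capillary electrophoresis, in HepG2 cells carrying transiently transfected cis-regulated reporter units and exposed 24 h.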

[19] = ATG_TA_CIS: Attagene CIS-FACTORIAL HepG2 Assay for human TA Basal Promoter (AID 2282964); conditions: HepG2 Attagene CIS-factorial TA basal promoter reporter; actives raise or lower the signal
Summary of the method: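 Background-control readout: TA basal promoter reporter mRNA, fitted in both directions relative to DMSO. Measured by RT-PCR and capillary electrophoresis 24 hours after treating HepG2 human liver cells transiently carrying multiplexed cis-regulated reporter constructs.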

[20] = ATG_TCF_b_cat_CIS: Attagene CIS-FACTORIAL HepG2 Assay for human T-Cell-Factor with beta-catenin (TCF/b-cat) (AID 2282965); conditions: HepG2 TCF/beta-catenin cis-reporter transcription, actives raise or lower the signal
Summary of the method: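 HepG2, transient MRTU transfection, cis-element-driven reporters (endogenous TFs). 24 h compound exposure. Readout: reporter mRNA by RT-PCR + 6-FAM primer extension, HpaI digest, capillary electrophoresis. Gain/loss fit vs DMSO baseline.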

Measured: AC50

Sequence of Signal transducer and activator of transcription 3 (Homo sapiens) (P40763 whole entry, looked up): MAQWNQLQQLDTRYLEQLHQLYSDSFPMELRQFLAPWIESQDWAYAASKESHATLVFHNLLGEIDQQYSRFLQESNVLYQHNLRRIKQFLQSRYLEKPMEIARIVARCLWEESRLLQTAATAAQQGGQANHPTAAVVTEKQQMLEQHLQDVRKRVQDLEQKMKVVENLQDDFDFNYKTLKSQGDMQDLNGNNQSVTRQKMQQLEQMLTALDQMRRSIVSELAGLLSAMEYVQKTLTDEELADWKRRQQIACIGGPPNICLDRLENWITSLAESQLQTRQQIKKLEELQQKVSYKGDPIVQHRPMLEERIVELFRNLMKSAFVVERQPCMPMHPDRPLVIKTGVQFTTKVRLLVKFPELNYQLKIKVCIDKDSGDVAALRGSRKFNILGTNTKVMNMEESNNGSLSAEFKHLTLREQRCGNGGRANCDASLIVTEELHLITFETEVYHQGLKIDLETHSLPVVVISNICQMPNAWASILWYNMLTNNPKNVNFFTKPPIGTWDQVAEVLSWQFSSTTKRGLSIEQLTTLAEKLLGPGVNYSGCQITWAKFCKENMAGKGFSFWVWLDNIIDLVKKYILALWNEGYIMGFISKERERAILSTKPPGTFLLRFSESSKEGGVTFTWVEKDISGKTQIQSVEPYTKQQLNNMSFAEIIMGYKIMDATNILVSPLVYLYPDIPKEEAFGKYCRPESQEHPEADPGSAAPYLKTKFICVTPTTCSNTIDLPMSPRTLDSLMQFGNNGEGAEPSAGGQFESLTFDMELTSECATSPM
Sequence of CCAAT/enhancer-binding protein beta (Homo sapiens) (P17676 whole entry, looked up): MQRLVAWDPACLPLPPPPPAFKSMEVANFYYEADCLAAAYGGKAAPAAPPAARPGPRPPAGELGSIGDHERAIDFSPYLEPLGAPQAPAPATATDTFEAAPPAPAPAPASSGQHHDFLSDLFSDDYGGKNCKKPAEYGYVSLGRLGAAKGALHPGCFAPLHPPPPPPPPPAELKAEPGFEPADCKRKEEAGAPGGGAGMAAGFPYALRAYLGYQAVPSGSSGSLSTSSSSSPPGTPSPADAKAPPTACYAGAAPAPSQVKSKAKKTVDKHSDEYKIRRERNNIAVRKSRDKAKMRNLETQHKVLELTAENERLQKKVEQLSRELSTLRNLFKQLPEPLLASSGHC
Sequence of Paired box protein Pax-6 (Homo sapiens) (P26367 whole entry, looked up): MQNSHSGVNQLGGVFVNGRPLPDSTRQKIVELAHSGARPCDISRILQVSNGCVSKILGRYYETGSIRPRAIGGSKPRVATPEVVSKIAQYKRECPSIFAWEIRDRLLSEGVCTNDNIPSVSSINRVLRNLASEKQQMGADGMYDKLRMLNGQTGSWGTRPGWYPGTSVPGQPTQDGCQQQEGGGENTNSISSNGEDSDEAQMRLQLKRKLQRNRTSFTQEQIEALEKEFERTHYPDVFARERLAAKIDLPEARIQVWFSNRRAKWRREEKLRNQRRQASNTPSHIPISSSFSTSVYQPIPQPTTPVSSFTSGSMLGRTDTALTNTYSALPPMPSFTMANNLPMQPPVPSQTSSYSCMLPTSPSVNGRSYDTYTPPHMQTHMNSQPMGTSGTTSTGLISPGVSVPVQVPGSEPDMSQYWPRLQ
Sequence of Transcription factor Sp1 (Homo sapiens) (P08047 whole entry, looked up): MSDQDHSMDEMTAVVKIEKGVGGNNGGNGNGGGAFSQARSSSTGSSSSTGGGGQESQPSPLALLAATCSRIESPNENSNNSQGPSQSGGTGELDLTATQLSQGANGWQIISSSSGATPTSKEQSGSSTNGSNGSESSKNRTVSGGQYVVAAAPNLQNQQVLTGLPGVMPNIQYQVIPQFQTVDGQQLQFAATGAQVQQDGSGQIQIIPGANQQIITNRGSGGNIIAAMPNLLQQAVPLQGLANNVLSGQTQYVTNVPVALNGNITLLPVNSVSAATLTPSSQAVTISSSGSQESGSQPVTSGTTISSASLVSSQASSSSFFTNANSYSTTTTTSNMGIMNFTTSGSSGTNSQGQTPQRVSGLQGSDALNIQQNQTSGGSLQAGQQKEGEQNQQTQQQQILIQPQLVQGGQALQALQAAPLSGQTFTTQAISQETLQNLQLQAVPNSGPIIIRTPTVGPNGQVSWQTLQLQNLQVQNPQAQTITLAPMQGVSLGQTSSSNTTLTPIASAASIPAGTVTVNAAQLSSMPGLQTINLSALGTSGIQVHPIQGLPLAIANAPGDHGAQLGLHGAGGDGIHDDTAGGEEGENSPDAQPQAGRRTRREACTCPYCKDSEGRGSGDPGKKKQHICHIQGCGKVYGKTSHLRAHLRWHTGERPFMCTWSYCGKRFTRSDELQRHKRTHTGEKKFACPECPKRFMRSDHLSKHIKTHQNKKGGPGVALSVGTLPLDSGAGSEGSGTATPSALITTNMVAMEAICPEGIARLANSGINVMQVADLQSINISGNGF

CCCOC(=O)c1ccccc1C(=O)OCCC
inactive: all assays above

O=C(CCl)c1ccccc1
active: [3] 21.1 µM | [4] 59.3 µM | [6] 16.2 µM | [12] 18.8 µM
inactive: all other assays above

CCC[N+](=O)[O-]
inactive: all assays above

CC(C)(O)C#N
inactive: all assays above

O=[N+]([O-])c1ccc(Cl)cc1
inactive: all assays above

CCN(CC)C(=S)S
active: [2] 100 µM | [4] 65.5 µM | [14] 71.9 µM
inactive: all other assays above

CCOP(=O)(OCC)OCC
inactive: all assays above

Cc1ccccc1CCl
inactive: all assays above

CC(C)(c1cc(Cl)c(O)c(Cl)c1)c1cc(Cl)c(O)c(Cl)c1
active: [2] 8 µM | [3] 33.4 µM | [7] 52.8 µM | [12] 47.2 µM | [14] 58.4 µM | [15] 52.3 µM | [20] 33.4 µM
inactive: all other assays above

CC(C)C(=O)Cl
inactive: all assays above

CC1OC(C)OC(C)O1 (stereo not given)
inactive: all assays above

C[C@]12CC[C@H](O)C[C@H]1CC[C@@H]1[C@@H]2C[C@@H](O)[C@]2(C)[C@@H](C3=CC(=O)OC3)CC[C@]12O
active: [1] 2.8 µM | [2] 0.72 µM | [4] 3.46 µM | [7] 2.68 µM | [9] 8.76 µM | [10] 8.56 µM | [11] 7.98 µM | [12] 13.8 µM | [14] 2.73 µM | [15] 0.513 µM | [17] 1.28 µM
inactive: [3] | [5] | [6] | [8] | [13] | [16] | [18] | [19] | [20]

N#CCNCC#N
inactive: all assays above

CNC(=N[N+](=O)[O-])NCC1CCOC1 (stereo not given)
inactive: all assays above

— PubChem BioAssay (EPA / NIEHS)
